Source: PubChem BioAssay (NCATS)
Records with an inconclusive call do not appear. Entries that show only a call come without a potency. Activity calls are given as the source filed them. Calls follow the shape of the dose curve; as a rule, active = well fitted cell-killing curve with a large enough effect; inconclusive = small, poorly fitted or top-dose-only effect; inactive = flat fitted curve, though single readings scatter.

Test: qHTS assay to identify small molecule inhibitors of chordoma cells - UCH-2 (AID 1259356)
Conditions: UCH-2 chordoma viability, CellTiter-Glo ATP luminescence, 48 h; series mostly up to 46.1 µM

Row | SMILES | Potency
1 | C[C@H](O)CN(C)C | inactive
2 | C[C@@H]1C/C=C/C=C/C=C/C=C/[C@H](O[C@@H]2O[C@H](C)[C@@H](O)[C@H](N)[C@@H]2O)C[C@@H]2O[C@](O)(C[C@@H](O)C[C@H]3O[C@@H]3/C=C/C(=O)O1)C[C@H](O)[C@H]2C(=O)O | inactive
3 | COc1ccc(/C=N/NC(=O)c2ccncc2)c(C(=O)O)c1OC | inactive
4 | FC(F)OC(Cl)C(F)(F)F (centres undefined) | inactive
5 | O=C(O)/C=C/c1ccccc1 | inactive
6 | O=P(O)(O)OP(=O)(O)O | inactive
7 | O=S(=O)(O)CC(S)CS (centres undefined) | inactive
8 | CCCOC(=O)c1ccccc1O | inactive
9 | O=C1c2c(O)cccc2[C@H]([C@@H]2O[C@H](CO)[C@@H](O)[C@H](O)[C@H]2O)c2cc(CO)cc(O)c21 | inactive
10 | O=P(O)(O)OP(=O)(O)OP(=O)(O)O | inactive
11 | CN1CCC(OC(=O)C(Oc2ccc(Cl)cc2)Oc2ccc(Cl)cc2)CC1 | inactive
12 | CC(=O)N[C@@H]1C(O[C@H]2O[C@H](C(=O)O)C(O)[C@H](O)[C@H]2O)[C@H](O)[C@@H](CO)O[C@H]1O[C@@H]1C(C(=O)O)O[C@@H](O[C@H]2[C@H](O)[C@@H](CO)OC(O)[C@@H]2NC(C)=O)[C@H](O)[C@H]1O (some centres undefined) | inactive
13 | NC[C@H]1O[C@H](O[C@H]2[C@H](O)[C@@H](O[C@H]3O[C@H](CO)[C@@H](O)[C@H](N)[C@H]3O)[C@H](N)C[C@@H]2N)[C@H](O)[C@@H](O)[C@@H]1O | inactive
14 | Nc1nc(/C(=C/CC(=O)O)C(=O)N[C@@H]2C(=O)N3C(C(=O)O)=CCS[C@H]23)cs1 | inactive
